Screening data from PubChem.
TDP1 block = blocks human tyrosyl-DNA phosphodiesterase 1 | Q9NUW8 | recombinant TDP1, AlphaScreen DNA substrate cleavage | Potency, µM (series often up to 130 µM), inactives show at the top dose activity change, negative = inhibition, most hits filed as inhibitors | 350,000 tested, 0.28% active; note: potency is the fitted concentration of half-maximal effect; % is set by controls: 0 for no effect and ±100 for the full control effect; nearly all actives have a fitted effect of over 40% in size
Target sequence (Q9NUW8 whole entry, looked up): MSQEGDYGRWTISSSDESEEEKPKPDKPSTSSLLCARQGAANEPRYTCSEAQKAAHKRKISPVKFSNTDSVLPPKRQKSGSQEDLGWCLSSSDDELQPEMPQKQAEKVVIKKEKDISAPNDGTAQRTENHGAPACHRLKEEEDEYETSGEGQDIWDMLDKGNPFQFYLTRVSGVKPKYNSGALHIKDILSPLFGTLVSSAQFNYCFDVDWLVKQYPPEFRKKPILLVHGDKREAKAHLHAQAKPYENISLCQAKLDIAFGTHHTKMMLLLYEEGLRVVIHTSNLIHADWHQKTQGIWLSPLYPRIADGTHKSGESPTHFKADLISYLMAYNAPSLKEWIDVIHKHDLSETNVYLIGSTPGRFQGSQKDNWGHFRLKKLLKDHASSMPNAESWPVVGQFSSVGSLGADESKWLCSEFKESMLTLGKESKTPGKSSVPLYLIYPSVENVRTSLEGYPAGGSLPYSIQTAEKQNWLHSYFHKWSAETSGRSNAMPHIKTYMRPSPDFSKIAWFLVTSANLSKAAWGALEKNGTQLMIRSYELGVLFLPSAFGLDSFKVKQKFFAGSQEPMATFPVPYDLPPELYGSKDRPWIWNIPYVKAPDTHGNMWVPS
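Recombinant E. coli-expressed Tdp1 (1 nM) preincubated with compound 15 min at RT, then 5'-biotin/3'-phosphotyrosine-FITC DNA substrate (15 nM) added for 5 min. AlphaScreen beads (10 ug/ml) added, 10 min RT; tyrosine-FITC cleavage read as signal loss.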
IL-1B inflam inh = inhibitors of inflammasome signaling (IL-1 beta secretion); THP-1 LPS/ATP IL-1B secretion, AlphaLISA, 16 h; active compounds read low; activity change, % at 57.5 µM; 360,000 tested, 4.7% active; AID 743279; in the data active = activity change below about -50%; inconclusive = mostly about -30% to -49%; note: % is set by controls: 0 for no effect and ±100 for the full control effect
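Secreted IL-1B measured by AlphaLISA bead assay after 16 h compound exposure of THP-1 cells; compounds (final up to 57.5 uM) added 1 h before LPS (250 ng/mL) and ATP (1.25 mM) stimulation; lower signal means less secretion.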
TDP1 cell noCPT = qHTS for Inhibitors of human tyrosyl-DNA phosphodiesterase 1 (TDP1): qHTS in cells in absence of CPT | DT40 Tdp1-/- hTDP1 cells, no CPT, ATP luminescence, 48 h | Potency, µM (highest dose often 46.2 µM), for inactives: top-dose activity change, negative = growth inhibition, hits mostly inhibitors | 420,000 tested, 15% active | AID 686978, 2013; note: potency is the fitted concentration of half-maximal effect; % is set by controls: 0 for no effect and ±100 for the full control effect; nearly all actives have a fitted effect of over 55% in size
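Seeded 400 DT40-hTDP1 cells/well (vehicle DMSO, no 20 nM CPT); pinned compounds; ≥48 hr at 37 °C; CellTiter-Glo luminescence as viability measure.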
HepG2 tox = kills HepG2 cells in TGF-b inhibitor counter-screen. HepG2 CAGA-GFP viability, ATP luminescence, 18 h. Potency, µM (highest dose often 46.1 µM), for inactives: top-dose activity change, negative = cytotoxicity, hits mostly cytotoxic. 410,000 tested, 0.76% active; note: potency is the fitted concentration of half-maximal effect
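CellTiter-Glo luminescence gave cytotoxicity after 18 hours at 37 degrees C. The cells were HepG2 CAGA-GFP in 1% FBS DMEM, stimulated with 500 pg/mL TGF-beta after compound addition. %Activity was normalised to no-cell wells (complete cell-killing) and DMSO (no toxicity), and curves were fitted and classified.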
TGFb SMAD3 inh = inhibitors of TGF-b signaling | HepG2 CAGA-GFP TGF-b/SMAD3 reporter, GFP fluorescence, 18 h; TGF-beta stimulated, 500 pg/mL final | Potency, µM (top dose mostly 46.1 µM), for inactives: top-dose activity, negative = inhibition, hits mostly inhibitors | 410,000 tested, 1.2% active; note: potency is the fitted concentration of half-maximal effect; % is set by controls: 0 for no effect and ±100 for the full control effect; nearly all actives have a fitted effect of over 65% in size
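Inhibition of TGF-beta-driven CAGA-GFP reporter expression in HEPG2 cells is measured by cellular GFP fluorescence after 18 h stimulation with 500 pg/mL recombinant TGF-beta in 1% FBS medium at 37 degrees C.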
TDP1 cell CPT = DT40-hTDP1 cell growth loss with CPT. chicken DT40 Tdp1-/-;hTDP1 cells + 20 nM CPT, ATP luminescence, 48 h. Potency, µM (highest dose often 46.2 µM), for the others: at the top dose activity change, negative = growth inhibition, most hits filed as inhibitors. 420,000 tested, 12% active. AID 686979; note: potency is the fitted concentration of half-maximal effect; % is set by controls: 0 for no effect and ±100 for the full control effect; nearly all actives have a fitted effect of over 55% in size
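Chicken DT40 Tdp1-/- cells stably complemented with human TDP1 were seeded at 400 cells/well in medium containing 20 nM camptothecin, exposed to pin-transferred compounds, and grown at 37 °C for at least 48 hr. Viability was read as ATP luminescence.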
Active calls of the source: *; u = inconclusive; x = no result shown; [ ] = remark or other dose. Shown are actives, neighbours in structure and some others; about 19% of the full set was active somewhere. Unless noted, calls come from the whole dose curve; as a rule, active = well fitted curve in the direction sought with a large enough effect; inconclusive = small, poorly fitted or top-dose-only effect, or another doubt; inactive = no such curve, though single readings can be large; an effect the other way counts as inactive or inconclusive.

SMILES	TDP1 block	IL-1B inflam inh	TDP1 cell noCPT	HepG2 tox	TGFb SMAD3 inh	TDP1 cell CPT
Cc1ccc(NC(=O)CSc2nc(N)cc(N)n2)cc1S(=O)(=O)N1CCOCC1	-14%	21	-12%	-8%	-5%	-3%
Cc1cc(=O)[nH]c(N/N=C/c2ccccn2)n1	6%	89	4.6µM*	-11%	u	3.7µM*
COc1ccc(-c2nc3cnc(OC)nc3n(CCC#N)c2=O)cc1	x	x	-3%	x	x	-8%
Cc1cc(NC(=O)CSc2ccc(Cl)cc2)no1	-4%	-16	16µM*	-1%	-26%	13µM*
CC(=O)Nc1nc2ccc(Br)cc2s1	2%	-18	u	-20%	0%	13µM*
COc1cc(-c2oc3ccc(C)cc3c(=O)c2O)cc(OC)c1OC	-5%	x	u	-42%	2.5µM*	5.8µM*
Cc1nc2c(OCc3ccc(Cl)cc3)cccn2c1N(C)C(=O)CCC1CCCC1	x	12	23µM*	-8%	u	15µM*
S=C(NCCN1CCOCC1)N/N=C/c1cccs1	x	-4	4.1µM*	8.9µM*	4.5µM*	18µM*
O=C1C[C@H]2C=CCc3cccc(c32)CN1Cc1cccc(F)c1	x	x	10µM*	-17%	-19%	16µM*
Cc1ccc(C(C(=O)NCC2CCCO2)N(Cc2ccccc2)C(=O)c2ccc(-c3ccccc3)[nH]2)o1 (configuration not stated)	11%	-79*	u	-7%	u	u
OCCNc1ncnc2c1ncn2[C@H]1CN(Cc2ccc3c(c2)OCO3)C[C@@H](CO)O1	x	-3	0%	-14%	-5%	-13%
COC(=O)COc1ccc(S(=O)(=O)Nc2ccc3c(c2)OCCO3)cc1C	x	-73*	u	-11%	-15%	u
CCOC(=O)c1cc2c(=O)n3ccccc3nc2n(CC2CCCO2)c1=NC(=O)c1ccc(OCC)cc1 (configuration not stated)	6%	x	5.8µM*	3%	-2%	6.5µM*
CCOc1ccccc1C(=O)NC1(C(F)(F)F)C(=O)Nc2c1c(=O)[nH]c(=O)n2-c1ccccc1 (configuration not stated)	-3%	x	10%	1%	0%	-3%
O=C(c1cn(-c2ccccc2)nc1-c1cccs1)N(CCO)Cc1ccccc1	6%	-11	18µM*	-26%	-18%	-29%
O=C(CNC(=O)c1ccc(Cl)cc1Cl)OCn1nnc2ccccc2c1=O	-4%	-3	u	-36%	-15%	u
COc1cc(C(O)c2nc(-c3cccs3)cs2)ccc1F (configuration not stated)	x	3	u	-9%	-1%	u
COc1ccc(Cn2nnnc2C(c2cc3ccc(OC)cc3[nH]c2=O)N2CCC(C)CC2)cc1 (configuration not stated)	-2%	0	u	5%	u	u
CC(C)CC1C(=O)N(Cc2cn(CCC3OCCCO3)nn2)CCS(=O)(=O)N1Cc1ccc(-c2ccccc2)cc1 (configuration not stated)	x	17	u	-28%	1%	u
Cc1ccc(C(=O)N2CCC(Cc3ccccc3)CC2)cc1[N+](=O)[O-]	5%	-30	u	1%	-13%	u
Cc1cccc(C)c1NC(=O)Cn1cnc2c(=O)n(C)c(=O)n(C)c21	-2%	13	-20%	10%	-4%	-17%
